Screen size: about 5,500 compounds; about 2,000 (36%) were called active. Roughly 18% stayed inconclusive and do not appear here. Rule as the data show it: active = normalized growth mostly below about 0.91 (no sharp cut-off); inconclusive = no clear call, values can overlap the other calls; inactive = mostly above about 0.92. The list shows a part of the results.
Test: chemical genetic growth profiling, strain panel (AID 1159580);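 also: tested at 20 µM; growth read once vehicle control cultures reached saturation at 30 °C; 1 = growth at the plate median or of vehicle wells; lower values mean less growth of the strain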
Settings: S. cerevisiae deletion strains, growth OD

Measured: normalized growth

O=C(O)C1CC(=O)N(Cc2ccccc2Cl)C1 (stereo not drawn)
inactive: locus YAL013W, strain DEP1, hits give low values 1.01 | locus YBR229C, strain ROT2, hits give low values 1 | locus YCL061C, strain MRC1, hits give low values 1.02 | locus YDL101C, strain DUN1, hits give low values 0.994 | locus YDL134C, strain PPH21, hits give low values 1.01 | locus YDR150W, strain NUM1, hits give low values 0.947 | locus YEL061C, strain CIN8, hits give low values 1.03 | locus YGR078C, strain PAC10, hits give low values 1.01 | locus YHR030C, strain SLT2, hits give low values 1.15 | locus YHR087W, strain rtc3, hits give low values 1.01 | locus YJR043C, strain POL32, hits give low values 0.966 | locus YJR075W, strain HOC1, hits give low values 1 | locus YLR039C, strain RIC1, hits give low values 1.04 | locus YLR058C, strain SHM2 (second series), hits give low values 1 | locus YLR085C, strain ARP6, hits give low values 1.04 | locus YLR262C, strain YPT6, hits give low values 1.01 | locus YML094W, strain GIM5, hits give low values 1.04 | locus YMR219W, strain ESC1, hits give low values 1.01 | locus YMR263W, strain SAP30, hits give low values 1.01 | locus YMR307W, strain GAS1, hits give low values 1.02 | locus YNL153C, strain GIM3, hits give low values 0.992 | locus YNL298W, strain CLA4 (second series), hits give low values 1.07 | locus YNL322C, strain KRE1, hits give low values 1.01 | locus YNR030W, strain Alg12, hits give low values 1.03 | locus YOL006C, strain TOP1, hits give low values 1.08 | locus YPL055C, strain LGE1, hits give low values 0.931 | locus YPL241C, strain CIN2, hits give low values 1.11 | locus YPR135W, strain CTF4, hits give low values 1.06
